PubChem BioAssay
Calls of active or inactive are those of the source.

Key:
[1] = tested on: Human papillomavirus type 1a protein E7 (residues 44-93); assay: HPV1a E7 fragment binders on microarrays, primary screen, biochemical, small-molecule microarray, residues 44-93, 635 nm fluorescence (AID 1108); conditions: small-molecule microarray binding, fluorescence 635 nm; higher = more signal;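 also: E7 fragment applied at 1 µg/mL in TBST for 1 h at 4 C; score combines spot fluorescence with its signal to noise ratio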
[2] = modulators of HCV replicon luciferase signal, primary screen, HCV replication inhibitor project, Huh7 cells, luciferase reporter (AID 1109); conditions: 48 h, higher = more signal;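 also: huh7 hepatoma cells harbouring a luciferase neomycin HCV replicon reporter; luciferase luminescence as measure of HCV replicon replication; test concentration not given here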
[3] = biological target: Left-right determination factor 2 (Homo sapiens) (UniProt O00292); assay: LEFTY2 binders on small-molecule microarrays, primary screen, biochemical, small-molecule microarray, 635 nm fluorescence scan (AID 1110); conditions: LEFTY2 binding, higher = more signal
[4] = biological target: Calmodulin-1 (Homo sapiens) (UniProt P0DP23); assay: CALM1 binders on microarrays, EGTA buffer, profiling panel, biochemical, small-molecule microarray, Cy5-labelled CALM1 (AID 1111); conditions: Cy5-CALM1 binding fluorescence, higher = more signal;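 also: labelled calmodulin applied in Tris saline Tween buffer holding calcium plus EGTA and DTT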
[5] = biological target: Calmodulin-1 (Homo sapiens) (UniProt P0DP23); assay: calcium-bound CALM1 binders on microarrays, profiling panel, artefact control for SMM control-protein annotation, biochemical, small-molecule microarray, Cy5-labelled CALM1, plus calcium (AID 1112); conditions: Cy5-CALM1 binding fluorescence, higher = more signal;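 also: score merges spot fluorescence with signal to noise from triplicate slides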
[6] = small-molecule microarray binders of probe aWnt5a, primary screen, biochemical, biotinylated probe, 635/667 nm fluorescence (AID 1113); conditions: higher = more signal;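 also: score merges 667 nm fluorescence intensity with signal-to-noise per printed feature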
[7] = small-molecule microarray binders of probe aShh, primary screen, biochemical, biotinylated probe, 635/667 nm fluorescence (AID 1114); conditions: higher = more signal;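 also: probe is biotin-labelled aShh protein from a stem cell growth factor screen; measures binding of labelled protein to compounds printed on the slide; score merges feature fluorescence at 667 nm with signal-to-noise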
[8] = small-molecule microarray binders of probe aNog, primary screen, biochemical, biotinylated probe, 635/667 nm fluorescence (AID 1115); conditions: higher = more signal;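 also: probe is biotinylated aNog protein used at 0.15 µg/mL for 1 h at 4 C; z-score combines 667 nm fluorescence of each spot with its signal to noise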
[9] = biological target: Torsin-1A-interacting protein 1 (Homo sapiens) (UniProt Q5JTV8); assay: LAP1 binders from COS7 cell lysate, primary screen, small-molecule microarray, 635/667 nm fluorescence (AID 1116); conditions: COS7-hLAP1 lysate binding, 635 nm fluorescence, higher = more signal
[10] = biological target: Alpha-bungarotoxin (Bungarus multicinctus) (UniProt P60615); assay: alpha-bungarotoxin binders on microarray, profiling panel, artefact control for SMM control protein annotation, biochemical, small-molecule microarray, Alexa647 label, 635/667 nm fluorescence (AID 1117); conditions: alpha-BTX-A647 binding fluorescence, higher = more signal
[11] = biological target: Albumin (Bos taurus) (UniProt P02769); assay: bovine serum albumin binders on microarray, profiling panel, artefact control for SMM control protein annotation, biochemical, small-molecule microarray, Alexa647 label, 635/667 nm fluorescence (AID 1118); conditions: BSA-A647 binding, fluorescence 635 nm, higher = more signal;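 also: score merges 667 nm emission intensity and signal-to-noise per printed compound spot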
[12] = small-molecule microarray binders of probe aXIP, primary screen, biochemical, NeuroSMM set, 635/667 nm fluorescence (AID 1119); conditions: higher = more signal, called active from +8 up or from −8 down;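 also: probe is the protein aXip251-270 applied at 1 µg/mL to compound-printed slides; binding of probe to printed compounds measured as 667 nm fluorescence plus signal to noise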
[13] = small-molecule binders of probe aNOTCH3, primary screen, biochemical, small-molecule microarray, 635/667 nm fluorescence (AID 1120); conditions: higher = more signal;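 also: probe is a biotin-tagged antibody raised against NOTCH3 rather than NOTCH3 protein; score merges spot fluorescence near 667 nm with spot signal to noise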
[14] = small-molecule binders of probe aNOTCH2, primary screen, biochemical, small-molecule microarray, 635/667 nm fluorescence (AID 1121); conditions: higher = more signal;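 also: score merges feature fluorescence read at 667 nm with its signal to noise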
[15] = biological target: Carbonic anhydrase 2 (Homo sapiens) (UniProt P00918); assay: CAII small-molecule binders, profiling panel, biochemical, small-molecule microarray, Alexa647-labelled CAII (AID 1122); conditions: CAII-A647 binding fluorescence, higher = more signal
[16] = COS7 lysate on small-molecule microarray, probe aHis, 635 nm (AID 1123); conditions: COS7 cell lysate, fluorescence, higher = more signal;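 also: z-score combines 667nm fluorescence intensity with signal-to-noise per printed compound spot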
[17] = compound binding in COS7 lysate, probe aLAP1, primary screen, cell lysate, small-molecule microarray (AID 1124); conditions: probe aLAP1, fluorescence, higher = more signal;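 also: lysate comes from COS7 cells expressing LAP1 and is applied at 0.3 µg/mL; score merges spot fluorescence near 667 nm with signal-to-noise over triplicate slides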
[18] = tested on: Sam68 (KHDRBS1); assay: Sam68 small-molecule binders, primary screen, biochemical, small-molecule microarray, 635 nm fluorescence (AID 1125); conditions: small-molecule microarray binding, higher = more signal;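 also: score merges 667 nm channel intensity with signal to noise over triplicate slides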
[19] = tested on: Chordin-like protein 2 (CHRDL2); assay: CHRDL2 small-molecule binders, primary screen, biochemical, small-molecule microarray, 635 nm fluorescence (AID 1126); conditions: small-molecule microarray binding, fluorescence 635 nm; higher = more signal;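 also: printed compound slides probed with Chrdl2 protein at 4 µg/mL for 1 h at 4 C; score merges 667 nm emission intensity with signal to noise over three replicate slides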
[20] = biological target: Concanavalin-A (Canavalia ensiformis) (UniProt P02866); assay: ConA small-molecule binders, primary screen, artefact control for SMM control protein annotation, biochemical, small-molecule microarray, Alexa647 label, 635 nm (AID 1127); conditions: ConA-A647 binding fluorescence, higher = more signal;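 also: z combines 667 nm emission intensity with signal-to-noise across three replicate slides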
Chain of Concanavalin-A (Canavalia ensiformis) (P02866 whole entry, looked up): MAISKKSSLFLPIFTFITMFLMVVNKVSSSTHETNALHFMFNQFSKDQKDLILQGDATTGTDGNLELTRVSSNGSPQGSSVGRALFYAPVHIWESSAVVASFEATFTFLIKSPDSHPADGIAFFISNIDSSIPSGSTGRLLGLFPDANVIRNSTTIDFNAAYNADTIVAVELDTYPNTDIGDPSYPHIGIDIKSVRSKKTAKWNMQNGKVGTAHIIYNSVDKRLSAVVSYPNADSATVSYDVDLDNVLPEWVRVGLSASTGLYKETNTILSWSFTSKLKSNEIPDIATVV

Chain of Alpha-bungarotoxin (Bungarus multicinctus) (P60615 whole entry, looked up): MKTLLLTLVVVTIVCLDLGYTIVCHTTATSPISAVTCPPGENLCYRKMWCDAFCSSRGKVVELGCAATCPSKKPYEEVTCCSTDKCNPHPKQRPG
Chain of Left-right determination factor 2 (Homo sapiens) (O00292 whole entry, looked up): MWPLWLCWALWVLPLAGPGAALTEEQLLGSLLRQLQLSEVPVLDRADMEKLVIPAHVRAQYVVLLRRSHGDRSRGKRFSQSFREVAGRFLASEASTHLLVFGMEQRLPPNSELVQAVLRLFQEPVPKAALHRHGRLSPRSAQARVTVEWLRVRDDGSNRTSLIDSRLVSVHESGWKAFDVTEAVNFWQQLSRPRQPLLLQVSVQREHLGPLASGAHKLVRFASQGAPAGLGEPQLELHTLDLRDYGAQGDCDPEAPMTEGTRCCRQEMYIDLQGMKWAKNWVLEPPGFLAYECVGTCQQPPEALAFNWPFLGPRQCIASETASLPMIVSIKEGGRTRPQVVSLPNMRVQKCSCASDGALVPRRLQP
Chain of Albumin (Bos taurus) (P02769 whole entry, looked up): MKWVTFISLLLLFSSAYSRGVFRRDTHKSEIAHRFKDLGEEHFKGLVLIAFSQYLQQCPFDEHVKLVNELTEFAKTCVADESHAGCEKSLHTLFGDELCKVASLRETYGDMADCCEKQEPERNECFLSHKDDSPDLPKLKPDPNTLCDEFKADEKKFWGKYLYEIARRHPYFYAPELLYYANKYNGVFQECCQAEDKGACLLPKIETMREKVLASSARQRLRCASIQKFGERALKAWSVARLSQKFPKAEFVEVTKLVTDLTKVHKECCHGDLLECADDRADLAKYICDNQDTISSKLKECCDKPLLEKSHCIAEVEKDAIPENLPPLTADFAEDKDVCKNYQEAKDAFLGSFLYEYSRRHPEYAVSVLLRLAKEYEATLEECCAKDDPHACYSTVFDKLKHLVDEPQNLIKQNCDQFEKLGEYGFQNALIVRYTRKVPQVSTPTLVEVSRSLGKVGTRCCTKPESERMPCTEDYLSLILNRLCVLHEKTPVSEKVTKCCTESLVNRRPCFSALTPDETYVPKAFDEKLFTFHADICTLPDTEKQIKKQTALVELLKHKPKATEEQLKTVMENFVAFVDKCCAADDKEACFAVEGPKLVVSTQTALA
Chain of Torsin-1A-interacting protein 1 (Homo sapiens) (Q5JTV8 whole entry, looked up): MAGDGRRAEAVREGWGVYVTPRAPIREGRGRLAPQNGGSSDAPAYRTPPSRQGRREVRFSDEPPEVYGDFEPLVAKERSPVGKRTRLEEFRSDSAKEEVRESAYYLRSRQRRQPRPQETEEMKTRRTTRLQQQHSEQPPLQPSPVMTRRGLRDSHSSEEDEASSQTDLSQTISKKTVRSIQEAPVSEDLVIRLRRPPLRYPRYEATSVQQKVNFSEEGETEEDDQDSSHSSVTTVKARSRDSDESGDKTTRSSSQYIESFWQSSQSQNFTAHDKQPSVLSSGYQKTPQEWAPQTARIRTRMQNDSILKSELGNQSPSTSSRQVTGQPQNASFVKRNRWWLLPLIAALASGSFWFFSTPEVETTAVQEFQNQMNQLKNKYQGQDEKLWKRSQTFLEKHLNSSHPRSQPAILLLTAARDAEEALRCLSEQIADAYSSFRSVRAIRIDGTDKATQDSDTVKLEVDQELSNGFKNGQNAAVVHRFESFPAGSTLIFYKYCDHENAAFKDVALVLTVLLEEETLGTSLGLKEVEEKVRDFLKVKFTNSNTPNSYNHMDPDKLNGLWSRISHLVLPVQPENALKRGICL

Row | Compound | composite z-score [1] | z-score [2] | composite z-score [3] | composite z-score [4] | composite z-score [5] | composite z-score [6] | composite z-score [7] | composite z-score [8] | composite z-score [9] | composite z-score [10] | composite z-score [11] | composite Z-score [12] | composite z-score [13] | composite z-score [14] | composite z-score [15] | composite z-score [16] | composite z-score [17] | composite z-score [18] | composite z-score [19] | composite z-score [20]
1 | CCCCC(=C=CC[C@@H](O)c1cccc(OCCO)c1)C[C@@H](O)COCc1ccccc1 | -0.622 | -1.78 | -0.0756 | -0.613 | -0.285 | -0.096 | -0.0709 | -0.219 | 0.546 | 1.35 | 0.59 | 0.196 (inactive) | -0.158 | -0.104 | 0.441 | 0.696 | 0.117 | -0.121 | -0.598 | -0.302
2 | COC(=O)[C@@]1(Cc2ccc(F)cc2)[C@H]2c3cc(C(=O)N(C)C)n(CCn4cc([N+](=O)[O-])nc4C)c3C[C@H]2CN1C(=O)c1ccccc1 | 0.81 | -0.112 | -0.831 | 0.892 | 0.378 | -0.003 | 0.631 | 1.08 | 1.49 | 0.0533 | 0.781 | -0.133 (inactive) | 0.0203 | 0.107 | 0.477 | 2.02 | 0.317 | 0.155 | -0.187 | 0.294
3 | O=C1O[C@@H](c2ccccc2)[C@@H](c2ccccc2)N2[C@@H](c3ccc(OCCO)cc3)[C@]3(C(=O)Nc4ccc(C#CCCO)cc43)[C@@H](C(=O)Nc3nc4ccccc4s3)[C@H]12 | 1.36 | -1.36 | 0.364 | 0.84 | 0.338 | 0.0219 | 0.0639 | -0.353 | 0.82 | 0.626 | 0.844 | 1.09 (inactive) | 0.289 | -0.148 | 0.458 | 1.48 | 0.426 | 1.3 | 0.324 | 1.09
